Data published in PubChem BioAssay.

Each molecule was assayed on glycogen synthase kinase-3 (GSK3A per assay name; protocol says GSK3B) (assay: compounds binding glycogen synthase kinase-3 – biochemical, small-molecule microarray, 635 nm fluorescence, GSK3A, primary screen (AID 1103; further: the record names both GSK3A and GSK3B)). Conditions: fluorescence 635 nm, higher = more signal.

Compound | composite z-score
COC(=O)c1c(CC[C@@H](CO)NC(=O)NCCc2c[nH]c3ccccc23)oc(C(=O)Cc2ccccc2)c1C(=O)OC | 0.429
O=C(O)[C@H]1C[C@H]2C(=O)N3CCC[C@H]3C(=O)N2[C@H]1c1ccc(O)cc1 | -0.474
Cc1c(NC(=O)/C(C#N)=C/c2cccc([N+](=O)[O-])c2)c(=O)n(-c2ccccc2)n1C | 0.797
CCOC(=O)C1=CCC(c2ccc(F)cc2)N(S(=O)(=O)c2ccc(C)cc2)C1 (stereo not drawn) | 0.265
COC(=O)C(CC#Cc1ccc2c(c1)[C@]1(C(=O)N2)[C@H](c2ccc(O)cc2)N2[C@H](c3ccccc3)[C@H](c3ccccc3)OC(=O)[C@H]2[C@@H]1C(=O)N1CCN(c2ncccn2)CC1)C(=O)OC | 1.03
O=C1O[C@H](c2ccccc2)[C@H](c2ccccc2)N2[C@H]1[C@@H](C(=O)NC[C@H](O)c1ccccc1)[C@]1(C(=O)Nc3ccccc31)[C@H]2c1ccc(O)cc1 | 0.476
COCCOC(=O)N1C(=O)[C@@]2(c3cc(C#Cc4ccc(OC)cc4)ccc31)[C@H](c1ccc(O)cc1)N1[C@H](c3ccccc3)[C@H](c3ccccc3)OC(=O)[C@H]1[C@@H]2C(=O)Nc1nc2ccccc2s1 | 1.09
CC(C)=CCCC(C)=CC(O)C1C=CC2C(=O)N(c3ccccc3)C(=O)C2N1Nc1ccc(C(C)C)cc1 (stereo not drawn) | 0.615
O=C(O)[C@H](Cc1ccccc1)n1cc(-c2ccccc2)nn1 | 0.569
COC(=O)C(CC#Cc1ccc2c(c1)[C@]1(C(=O)N2)[C@H](c2ccccc2OCCO)N2[C@H](c3ccccc3)[C@H](c3ccccc3)OC(=O)[C@H]2[C@@H]1C(N)=O)C(=O)OC | 1
[N-]=[N+]=Nc1ccccc1C[C@]1(C(=O)NCC(O)CO)N=C(c2ccc(OCCCO)cc2)O[C@H]1c1ccccc1 (stereo partly drawn) | 0.544
Cc1ccc([C@H]2C(C(=O)O)=CCN2S(=O)(=O)c2ccc(C)cc2)cc1 | 0.47
[N-]=[N+]=Nc1ccccc1C[C@]1(C(=O)NCc2ccccc2)N=C(c2ccc(OCCCO)cc2)O[C@H]1c1ccccc1N=[N+]=[N-] | 0.34
CC(=O)NCCCC[C@@H]1NC(=O)[C@H]2C[C@@H](C(=O)O)[C@@H](c3ccc(O)cc3)N2C1=O | 1.34
COCCOC(=O)N1C(=O)[C@@]2(c3cc(C#CC4(O)CCCCCC4)ccc31)[C@H](C(=O)Nc1nc3ccccc3s1)[C@H]1C(=O)O[C@H](c3ccccc3)[C@H](c3ccccc3)N1[C@@H]2c1ccccc1OCCO | 1.29
COCC(=C=CC[C@H](O)c1cccc(OCCO)c1)C[C@H](O)c1cc(Cl)cc(Cl)c1O | 1.17
[N-]=[N+]=Nc1ccccc1[C@H]1OC(c2ccc(OCCCO)cc2)=N[C@@]1(Cc1ccccc1)C(=O)N1CCOCC1 | 0.921
CCCCC(O)C1C=CC2C(=O)N(C)C(=O)C2N1N1CCCCC1 (stereo not drawn) | -0.0038
COc1ccc(NC(=O)O[C@H]2[C@H](OC(=O)c3cc4ccccc4[nH]3)[C@@H](OC(=O)c3cc4ccccc4[nH]3)[C@@H](OC)O[C@@H]2CO)cc1 | 0.212
CN1C(=O)C2C=CC(C(O)c3c(F)cccc3Cl)N(NC(=O)OC(C)(C)C)C2C1=O (stereo not drawn) | 0.891
O=C(CS)NCCCCCNC(=O)[C@@H]1C[C@@H]2C(=O)NCC(=O)N2[C@@H]1c1ccc(O)cc1 | 0.692
COc1ccccc1CN1C(=O)c2ccccc2[C@@]2(Cc3ccccc3N(CCCN(C)C)C2=O)[C@@H]1c1ccc(CO)cc1 | 0.0081
[N-]=[N+]=NCc1ccccc1C[C@@]1(C(=O)NCC(O)CO)N=C(c2ccc(OCCCO)cc2)O[C@@H]1c1ccccc1 (stereo partly drawn) | -0.538
CCOC(=O)[C@H]1C/C=C/C[C@H](C(=O)OCC)C(=O)O[C@H]2[C@@H](OC)O[C@H](CO)[C@@H](OC(=O)c3ccc(Br)cc3)[C@@H]2OC1=O | -0.51
O=C1OCC=C[C@H]2OC34C=CCN(Cn5nnc6ccccc65)C(=O)[C@H]3N(CCCCCO)C(=O)[C@@H]4[C@@H]12 (stereo partly drawn) | -0.614
COCC(=C=CC[C@H](O)c1cccc(OCCO)c1)CCO | -0.218
O=C1NC(=O)C2C1C=CC(C(O)c1ccc(I)cc1)N2Nc1ccc(Cl)cc1Cl (stereo not drawn) | 0.782
COC(=O)[C@@]1(Cc2ccccc2)[C@H]2c3cc(C(=O)N(C)C)n(CCc4c[nH]c5ccc(O)cc45)c3C[C@H]2CN1C(=O)c1ccccc1 | 0.435

The molecules below were run against Epidermal growth factor receptor (Homo sapiens) (UniProt P00533) (assay: compounds binding epidermal growth factor receptor – biochemical, small-molecule microarray, 635 nm fluorescence, primary screen (AID 1104;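 further: score merges 667 nm emission intensity with spot signal to noise over triplicate slides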)). Conditions: EGFR binding, higher = more signal.
Sequence of Epidermal growth factor receptor (Homo sapiens) (P00533 whole entry, looked up): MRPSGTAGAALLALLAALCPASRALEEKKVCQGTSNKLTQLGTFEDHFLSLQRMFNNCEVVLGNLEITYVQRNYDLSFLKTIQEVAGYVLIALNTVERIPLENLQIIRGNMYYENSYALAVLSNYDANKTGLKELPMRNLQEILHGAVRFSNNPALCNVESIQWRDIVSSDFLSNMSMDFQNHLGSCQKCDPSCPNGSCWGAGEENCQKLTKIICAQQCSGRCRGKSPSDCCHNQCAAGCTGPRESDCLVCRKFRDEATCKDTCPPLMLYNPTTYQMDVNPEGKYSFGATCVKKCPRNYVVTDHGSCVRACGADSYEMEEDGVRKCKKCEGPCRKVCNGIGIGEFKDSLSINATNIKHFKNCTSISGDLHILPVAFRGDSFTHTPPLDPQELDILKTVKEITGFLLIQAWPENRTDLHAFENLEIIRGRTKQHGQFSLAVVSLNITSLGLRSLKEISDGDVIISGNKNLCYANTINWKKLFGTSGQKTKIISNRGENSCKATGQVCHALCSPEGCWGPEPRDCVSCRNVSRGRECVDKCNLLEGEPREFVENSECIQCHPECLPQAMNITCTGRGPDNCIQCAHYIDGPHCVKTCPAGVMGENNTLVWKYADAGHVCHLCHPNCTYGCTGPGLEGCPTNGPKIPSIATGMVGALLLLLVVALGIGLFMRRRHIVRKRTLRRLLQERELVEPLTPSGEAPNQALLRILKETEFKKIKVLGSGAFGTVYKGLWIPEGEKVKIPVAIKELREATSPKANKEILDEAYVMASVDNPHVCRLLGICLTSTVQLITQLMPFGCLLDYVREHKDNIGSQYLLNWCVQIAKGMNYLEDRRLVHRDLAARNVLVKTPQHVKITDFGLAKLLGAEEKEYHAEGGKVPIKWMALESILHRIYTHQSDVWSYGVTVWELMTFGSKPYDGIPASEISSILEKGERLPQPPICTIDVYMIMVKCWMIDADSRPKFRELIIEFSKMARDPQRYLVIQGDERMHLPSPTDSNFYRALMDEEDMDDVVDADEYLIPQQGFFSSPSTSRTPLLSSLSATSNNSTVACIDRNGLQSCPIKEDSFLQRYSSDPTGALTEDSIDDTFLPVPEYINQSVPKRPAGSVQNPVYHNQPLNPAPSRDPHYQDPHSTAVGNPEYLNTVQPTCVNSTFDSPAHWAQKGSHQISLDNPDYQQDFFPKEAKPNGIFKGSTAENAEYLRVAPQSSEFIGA

Compound | composite z-score
CCOC(=O)C[C@H]1[C@H](OC(=O)c2ccc(-c3ccccc3)cc2)[C@@H](NC(=O)c2ccccc2)c2cc(OCCCO)ccc2N1C(=O)c1ccc2ccccc2n1 | -0.0158
O=c1cccc(-c2ccccc2Cl)o1 | 0.0031
C=CCC(OC(C)=O)[C@@H]1[C@@H](N(Cc2cc3ccccc3o2)C(=O)Cc2ccc(OC)cc2)c2cc(OCCCO)ccc2N1C(=O)c1ccc2ccccc2c1 (stereo partly drawn) | -0.536
CS(=O)(=O)CCOC(=O)C1=CC(CCCO)=CC(c2ccc(CN3CCCC3)cc2)N(Cc2cccc(OC(F)(F)F)c2)C=C1C(=O)OCCS(C)(=O)=O (stereo not drawn) | 0.582
O=C1[C@@]23C=C(Br)[C@H](C[C@@H]2COC3)[C@]12CO2 | -1.24
O=C(CS)NCCCCCNC(=O)[C@H]1C[C@H]2C(=O)NCC(=O)N2[C@H]1c1ccc(O)cc1 | -0.641
CC(c1ccccc1)C(O)C1C=CC2C(=O)N(c3ccccc3)C(=O)C2N1Nc1ccccc1 (stereo not drawn) | 0.177
COC(=O)c1c(CC[C@@H](CO)NC(=O)NCCc2c[nH]c3ccccc23)oc(C(=O)Cc2ccccc2)c1C(=O)OC | 0.398
O=C(O)[C@H]1C[C@H]2C(=O)N3CCC[C@H]3C(=O)N2[C@H]1c1ccc(O)cc1 | -1.51
Cc1c(NC(=O)/C(C#N)=C/c2cccc([N+](=O)[O-])c2)c(=O)n(-c2ccccc2)n1C | 0.53
CCOC(=O)C1=CCC(c2ccc(F)cc2)N(S(=O)(=O)c2ccc(C)cc2)C1 (stereo not drawn) | 0.192
COC(=O)C(CC#Cc1ccc2c(c1)[C@]1(C(=O)N2)[C@H](c2ccc(O)cc2)N2[C@H](c3ccccc3)[C@H](c3ccccc3)OC(=O)[C@H]2[C@@H]1C(=O)N1CCN(c2ncccn2)CC1)C(=O)OC | 0.116
O=C1O[C@H](c2ccccc2)[C@H](c2ccccc2)N2[C@H]1[C@@H](C(=O)NC[C@H](O)c1ccccc1)[C@]1(C(=O)Nc3ccccc31)[C@H]2c1ccc(O)cc1 | 0.555
COCCOC(=O)N1C(=O)[C@@]2(c3cc(C#Cc4ccc(OC)cc4)ccc31)[C@H](c1ccc(O)cc1)N1[C@H](c3ccccc3)[C@H](c3ccccc3)OC(=O)[C@H]1[C@@H]2C(=O)Nc1nc2ccccc2s1 | 0.404
CC(C)=CCCC(C)=CC(O)C1C=CC2C(=O)N(c3ccccc3)C(=O)C2N1Nc1ccc(C(C)C)cc1 (stereo not drawn) | -0.0514
O=C(O)[C@H](Cc1ccccc1)n1cc(-c2ccccc2)nn1 | 0.293
COC(=O)C(CC#Cc1ccc2c(c1)[C@]1(C(=O)N2)[C@H](c2ccccc2OCCO)N2[C@H](c3ccccc3)[C@H](c3ccccc3)OC(=O)[C@H]2[C@@H]1C(N)=O)C(=O)OC | 0.241
[N-]=[N+]=Nc1ccccc1C[C@]1(C(=O)NCC(O)CO)N=C(c2ccc(OCCCO)cc2)O[C@H]1c1ccccc1 (stereo partly drawn) | -0.704

Compound | composite z-score
Cc1ccc([C@H]2C(C(=O)O)=CCN2S(=O)(=O)c2ccc(C)cc2)cc1 | -0.327
[N-]=[N+]=Nc1ccccc1C[C@]1(C(=O)NCc2ccccc2)N=C(c2ccc(OCCCO)cc2)O[C@H]1c1ccccc1N=[N+]=[N-] | 0.291
CC(=O)NCCCC[C@@H]1NC(=O)[C@H]2C[C@@H](C(=O)O)[C@@H](c3ccc(O)cc3)N2C1=O | 1.02
COCCOC(=O)N1C(=O)[C@@]2(c3cc(C#CC4(O)CCCCCC4)ccc31)[C@H](C(=O)Nc1nc3ccccc3s1)[C@H]1C(=O)O[C@H](c3ccccc3)[C@H](c3ccccc3)N1[C@@H]2c1ccccc1OCCO | 0.38
COCC(=C=CC[C@H](O)c1cccc(OCCO)c1)C[C@H](O)c1cc(Cl)cc(Cl)c1O | 0.331
[N-]=[N+]=Nc1ccccc1[C@H]1OC(c2ccc(OCCCO)cc2)=N[C@@]1(Cc1ccccc1)C(=O)N1CCOCC1 | 0.73
CCCCC(O)C1C=CC2C(=O)N(C)C(=O)C2N1N1CCCCC1 (stereo not drawn) | 0.229
COc1ccc(NC(=O)O[C@H]2[C@H](OC(=O)c3cc4ccccc4[nH]3)[C@@H](OC(=O)c3cc4ccccc4[nH]3)[C@@H](OC)O[C@@H]2CO)cc1 | -0.245
CN1C(=O)C2C=CC(C(O)c3c(F)cccc3Cl)N(NC(=O)OC(C)(C)C)C2C1=O (stereo not drawn) | 0.307
O=C(CS)NCCCCCNC(=O)[C@@H]1C[C@@H]2C(=O)NCC(=O)N2[C@@H]1c1ccc(O)cc1 | 0.17
COc1ccccc1CN1C(=O)c2ccccc2[C@@]2(Cc3ccccc3N(CCCN(C)C)C2=O)[C@@H]1c1ccc(CO)cc1 | 0.237
[N-]=[N+]=NCc1ccccc1C[C@@]1(C(=O)NCC(O)CO)N=C(c2ccc(OCCCO)cc2)O[C@@H]1c1ccccc1 (stereo partly drawn) | -0.455
CCOC(=O)[C@H]1C/C=C/C[C@H](C(=O)OCC)C(=O)O[C@H]2[C@@H](OC)O[C@H](CO)[C@@H](OC(=O)c3ccc(Br)cc3)[C@@H]2OC1=O | 0.0445
O=C1OCC=C[C@H]2OC34C=CCN(Cn5nnc6ccccc65)C(=O)[C@H]3N(CCCCCO)C(=O)[C@@H]4[C@@H]12 (stereo partly drawn) | -1.31
COCC(=C=CC[C@H](O)c1cccc(OCCO)c1)CCO | -0.0436
O=C1NC(=O)C2C1C=CC(C(O)c1ccc(I)cc1)N2Nc1ccc(Cl)cc1Cl (stereo not drawn) | -0.079
COC(=O)[C@@]1(Cc2ccccc2)[C@H]2c3cc(C(=O)N(C)C)n(CCc4c[nH]c5ccc(O)cc45)c3C[C@H]2CN1C(=O)c1ccccc1 | 0.121
